Rows were chosen to be rich in hits. Some 22% of all compounds tested hit in one or more screens of this group.
Pf growth 96h: Primary qHTS for delayed death inhibitors of the malarial parasite plastid, 96 hour incubation. P. falciparum luciferase reporter growth, 96 h. 320,000 tested, 6.9% active. Potency, µM (top dose mostly 28.7 µM), most hits filed as inhibitors
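Parasite growth measured via integrated firefly luciferase reporter in P. falciparum. Infected erythrocytes at 2% hematocrit, 0.05% parasitemia final were treated 96 hours at 37 C under 5% CO2, and luminescence was read.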
Pf growth 48h: Primary qHTS for delayed death inhibitors of the malarial parasite plastid, 48 hour incubation; Potency, µM (doses to about 28.7 µM), actives largely listed as inhibitors; 310,000 tested, 5.9% active; P. falciparum luciferase growth in erythrocytes, 48 h; AID 504832, 2011
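Erythrocytes infected with P. falciparum carrying an integrated firefly luciferase reporter (2% hematocrit, 0.1% parasitemia final) were exposed to compounds in RPMI 1640 with 0.5% Albumax at 37 C, 5% CO2. Growth inhibition was scored as reduced luminescence.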
Shiga toxin inh: A qHTS for Small Molecule Inhibitors of Shiga Toxin | inhibition, % at 38.7 µM | Vero cells, Shiga toxin protein synthesis inhibition reporter | 290,000 tested, 9.2% active; in the data active means inhibition mostly above about 28%, no sharp cut-off; inactive means mostly below about 43%
Cycloheximide cs: Cycloheximide Counterscreen for Small Molecule Inhibitors of Shiga Toxin. cell reporter, cycloheximide protein synthesis inhibition counterscreen. max response, %. 300,000 tested, 12% active; in the data active means max response mostly above about 13%, no sharp cut-off; inactive means mostly below about 14%; further: read at 38.3 µM for the half of the compounds with a filed dose
LmPK inhibitor: qHTS Assay for Inhibitors of Leishmania Mexicana Pyruvate Kinase (LmPK) | Q27686 | 290,000 tested, 0.37% active | purified LmPK, Kinase-Glo ATP luminescence, 1 h | Potency, µM (top dose mostly 57.5 µM), most hits filed as inhibitors
Target sequence (Q27686 whole entry, looked up): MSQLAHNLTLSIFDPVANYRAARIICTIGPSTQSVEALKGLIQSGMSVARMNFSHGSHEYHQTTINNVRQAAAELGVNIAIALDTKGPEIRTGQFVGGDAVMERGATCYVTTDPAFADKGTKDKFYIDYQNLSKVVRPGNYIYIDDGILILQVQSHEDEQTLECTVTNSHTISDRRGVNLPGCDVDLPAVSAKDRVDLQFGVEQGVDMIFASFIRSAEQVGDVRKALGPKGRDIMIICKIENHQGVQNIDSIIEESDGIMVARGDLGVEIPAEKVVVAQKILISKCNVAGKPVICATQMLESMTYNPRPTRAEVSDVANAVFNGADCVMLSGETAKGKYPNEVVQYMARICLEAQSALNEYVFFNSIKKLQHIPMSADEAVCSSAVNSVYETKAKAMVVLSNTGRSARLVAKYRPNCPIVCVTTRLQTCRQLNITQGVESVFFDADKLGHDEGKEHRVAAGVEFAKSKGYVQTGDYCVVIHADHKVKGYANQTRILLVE
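Screened at intermediate enzyme activity to detect both inhibitors and activators: LmPK at 0.1 nM, with a 0.5 nM enzyme column as activation reference. PEP 0.5 mM, ADP 0.1 mM; ATP detected by luminescence after 1 h.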
Numbers stand for hits; - = inactive; ? = inconclusive; . = no result shown; + = active, no number. Unless noted, the call rests on the fitted dose curve; in most records, active means well fitted inhibition curve with a large enough effect; inconclusive means small, poorly fitted or top-dose-only effect, or another doubt; inactive means no such curve, though single readings can be large or run the other way.

SMILES | Pf growth 96h | Pf growth 48h | Shiga toxin inh | Cycloheximide cs | LmPK inhibitor
CCCCOc1ccc(C(=O)Nc2cc(C)c(OCC(=O)N3CCOCC3)c(C)c2)cc1 | - | - | - | 22 | -
N#C/C(=C\c1ccc(F)c(Br)c1)C(=O)NC1CC1 | ? | - | 42.1 | 29.9 | -
CCN1CCN(Cc2ccc(NC(=O)c3ccc(C)c(NC(=O)c4ccnnc4)c3)cc2C(F)(F)F)CC1 | ? | - | - | - | -
COC(=O)c1ccc(NC(=O)c2ccccc2NS(C)(=O)=O)cc1 | . | - | 48 | 24 | -
O=C(Cn1cnc2ccccc21)c1ccc(Cl)cc1 | - | - | - | 28 | -
Cc1ccc(SCC(=O)OCC(=O)N(CCC#N)c2ccccc2)cc1 | - | - | . | . | .
CC1(C)Cc2ccccc2C(/C(=N\Nc2cccc(Cl)c2)C(N)=O)=N1 | - | 5.9µM | - | - | -
O=C(NC1CCCCC1)C1CC(=O)N(c2ccc(Cl)cc2)C1 (configuration not stated) | - | . | - | - | -
C[C@]12CCC(=O)C=C1CC[C@@H]1[C@@H]2[C@@H](O)C[C@]2(C=O)[C@@H](C(=O)CO)CC[C@@H]12 | - | - | . | . | .
COCCn1c(SCC(=O)c2c[nH]c3ccccc23)nnc1-c1ccncc1 | ? | ? | - | - | -
Cc1ccsc1/C=N/NC(=O)c1ccc(Cn2cc(Br)cn2)o1 | ? | ? | - | - | -
COc1ccc(C(=O)NC(=S)NCCO)cc1Br | - | - | - | 16 | -
CCc1ccc(OCCNc2cc(N3CCNC(C)C3)ccc2[N+](=O)[O-])cc1 (configuration not stated) | ? | 4.7µM | . | . | .
COc1cc(OC)cc(C(=O)NC2CC(C)(C)NC(C)(C)C2)c1 | - | ? | - | - | -
COc1ccc(OCC(=O)Nc2cc3oc4ccccc4c3cc2OC)cc1 | - | - | - | - | -
Cc1nonc1CC(=O)NC1CC(C)(C)Cc2c1cnn2-c1ccc(F)cc1 (configuration not stated) | ? | - | 33 | 14 | -
CC(C)c1ccc(/C=C(\NC(=O)c2ccccc2)C(=O)NCCCN2CCOCC2)cc1 | - | - | - | - | -
CCCNc1ncnc2nc[nH]c12 | - | - | - | - | -
CC(C)c1ccc(C2CC(c3ccc(Br)cc3)=NN2C(N)=S)cc1 (configuration not stated) | ? | ? | + | - | -
O=C(Nc1ccc(N2CCN(C(=O)c3ccc(Cl)cc3)CC2)cc1)c1ccc([N+](=O)[O-])o1 | ? | 3.29µM | - | - | -
COc1ccc(N2CC(C(=O)Nc3cc(C)ccn3)CC2=O)cc1 (configuration not stated) | - | - | - | - | -
CC1=NN(c2ccc(C)cc2)C(=O)/C1=C\C=C\c1ccccc1 | ? | 13.1µM | - | - | -
CCCC(=O)Nc1nc(C)c(-c2csc(Nc3ccc(Cl)cc3)n2)s1 | ? | 0.83µM | - | - | -
Cc1cccc(NC(=O)CNC(=O)CN2C(=O)NC3(CCCCC3C)C2=O)c1C (configuration not stated) | - | - | . | . | .
Cn1cc([N+](=O)[O-])c(C(=O)Nc2ccc(-c3nc4ccccc4[nH]3)cc2)n1 | - | - | - | 32.2 | -
SMILES | Pf growth 96h | Pf growth 48h | Shiga toxin inh | Cycloheximide cs | LmPK inhibitor
COC(=O)C1CCN(C(=O)COC(=O)c2cccc(NS(=O)(=O)c3ccccc3)c2)CC1 | - | ? | . | . | .
COC(=O)c1sccc1N(C)S(C)(=O)=O | - | - | - | - | -
CN(Cc1cn[nH]c1-c1cc2ccccc2o1)CC1CCOCC1 | ? | - | - | - | -
O=C(O)/C=C\c1cn(-c2ccccc2)nc1-c1cc2ccccc2o1 | - | ? | - | - | -
CCCC(C(=O)Nc1ccc(C)c(S(=O)(=O)N2CCOCC2)c1)c1ccccc1 (configuration not stated) | ? | 10.4µM | . | . | .
Cc1ccc(-n2nc3c(=O)n(CCCC(=O)N4CCC(C)CC4)nc(C)c3c2C)cc1 | - | ? | - | - | -
O=C(O)c1ccccc1SC1CC(=O)N(c2cccc3ccccc23)C1=O (configuration not stated) | - | 2.1µM | - | - | -
CCN(Cc1nc2cc(Cl)ccc2c(=O)[nH]1)C(=O)c1cccc(OCc2c(C)noc2C)c1 | - | ? | . | . | .
O=C(COC(=O)c1ccc[nH]c1=O)NC1CCCc2ccccc21 (configuration not stated) | - | - | - | - | -
CCOc1ccc(S(=O)(=O)N2CCCC(C(=O)NCc3ccncc3)C2)cc1 (configuration not stated) | - | - | - | - | -
Cc1cc(C(=O)Nc2ccncc2)ccc1[N+](=O)[O-] | - | . | - | 26.3 | -
O=C(NCc1ccccc1Cl)C1CCCN(c2nc3ccsc3c(=O)s2)C1 (configuration not stated) | - | - | - | - | -
CC(C)CCc1noc(CN2CCC(CCN3CCCC3=O)CC2)n1 | 13.1µM | - | - | - | -
COc1ccc(-n2nnnc2SCC(=O)Nc2ccccc2F)cc1 | ? | - | . | - | -
CCOC(=O)C1=C(CSc2nc(-c3ccccc3)ccc2C#N)OC(N)=C(C#N)C1c1ccc(OC)cc1 (configuration not stated) | ? | ? | - | 62.8 | -
COc1cccc(OC)c1OCCCOc1cccc2cccnc12 | ? | ? | 127 | 21 | -
COc1cccc(CNC(=O)CCS(=O)(=O)c2ccccc2Cl)c1 | ? | - | . | . | .
C/C(=N\N(C)C)C1=C(O)c2ccccc2C1=O | - | - | 89 | 29 | -
CC(C)N(Cc1ccccc1)C(=O)COC(=O)/C=C/c1cnc2ccccc2n1 | - | - | - | 21 | -
CCCc1ccc(NC(C)C(=O)Nc2ccc(S(=O)(=O)N3CCOCC3)cc2)cc1 (configuration not stated) | 5.22µM | ? | . | . | .
CCOC(=O)c1ccc(NC(=S)NN2CCOCC2)cc1 | ? | - | 39.2 | 32.2 | -
CCC(=O)Nc1ccc(N2CCN(Cc3ccccc3F)CC2)cc1 | 9.28µM | ? | - | - | -
O=C(Nc1nc2ccc(S(=O)(=O)N3CCOCC3)cc2s1)c1cccs1 | ? | - | 39 | 18 | -
Nc1cc(N)nc(SCC(=O)NC2CCCCCCC2)n1 | - | - | . | . | .
COc1cc(OC)c(OC)cc1CNCCNC(=O)c1ccco1 | - | - | - | - | -
Cc1cc2ccccn2c1C(=O)c1ccccc1Br | - | - | - | - | -
O=C(/C=C\c1ccccc1)Nc1nccs1 | - | - | 59 | 39 | -
Cc1cc(OCc2cc(C(=O)N(Cc3nccn3C)C(C)C)no2)cc(C)c1Cl | 14.7µM | - | 55.4 | 26.2 | -
Cc1ccc(S(=O)(=O)NC(=O)Nc2cc(C)no2)cc1 | - | - | - | - | -
O=[N+]([O-])c1ccc(COn2nnc3ccccc32)cc1 | - | - | - | 14 | -

Screens deposited in PubChem BioAssay by National Center for Advancing Translational Sciences (NCATS).
